# LASV entry inh: qHTS for Inhibitors of binding or entry into cells for Lassa Virus | Lassa virus pseudotype entry inhibition, cell reporter | Potency, µM (titrated, usually from 37.9 µM), without a hit: at the top dose activity change, negative = inhibition, usual class: inhibitors | 300,000 compounds, 1.2% hits; calls by dose curve; tested in HEK293 cells; note: potency is the fitted concentration of half-maximal effect; % is set by controls: 0 for no effect and ±100 for the full control effect; nearly all actives have a fitted effect of over 50% in size
# HCV inh: qHTS Assay for Inhibitors of Hepatitis C Virus (HCV); Huh7.5.1 HCVcc-Cre infection, luciferase reporter, 44 h; Potency, µM (doses to about 41.8 µM), for inactives: at the highest dose activity change, negative = inhibition, hits mostly inhibitors; 340,000 compounds, 3.4% hits; active = well fitted inhibition curve with a large enough effect; inconclusive = small, poorly fitted or top-dose-only effect, or another doubt; inactive = no such curve, though single readings can be large or run the other way; note: potency is the fitted concentration of half-maximal effect; % is set by controls: 0 for no effect and ±100 for the full control effect
#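 1,000 cells/well; 4 h culture; + compound; + HCVcc-Cre (~0.5 moi); 44 h; luciferase substrate, RT 15 min; read 15 sec.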
# FMDV inh: High Throughput Screening for Foot and Mouth Disease Virus Antivirals | 410,000 compounds, 1.2% hits | Potency, µM (doses to about 57.9 µM), inactives show top-dose activity change, negative = inhibition, hits mostly inhibitors | FMDV antiviral cell-based qHTS; calls by dose curve; tested in HEK293T cells; note: read-out not given here; potency is the fitted concentration of half-maximal effect; % is set by controls: 0 for no effect and ±100 for the full control effect; nearly all actives have a fitted effect of over 45% in size
# MARV entry inh: qHTS for inhibitors of binding or entry into cells for Marburg Virus | Marburg virus pseudotyped entry inhibition, cell reporter | Potency, µM (highest dose often 37.8 µM), without a hit: top-dose activity change, negative = inhibition, most hits filed as inhibitors | 300,000 compounds, 1.8% hits; calls by dose curve; tested in HEK293 cells; note: potency is the fitted concentration of half-maximal effect; % is set by controls: 0 for no effect and ±100 for the full control effect
# HCMV inh: qHTS Assay for inhibitors of the human cytomegalovirus (HCMV). HFF cells, HCMV-luciferase reporter, 72 h; active compounds read low. activity change, negative = inhibition, % at 57.5 µM. 410,000 compounds, 4.5% hits; in the data active = activity change below about -60%; inconclusive = no clear call, values can overlap the other calls; inactive = above about -39%; note: % is set by controls: 0 for no effect and ±100 for the full control effect
#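 Inhibition of viral replication was scored as loss of reporter luminescence in HFFs infected with HCMV-luciferase (MOI 1 PFU/cell) for 72 h; compounds tested at 2 doses, normalized to buffer and Salinomycin controls.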
# SARS PLP yeast: qHTS of Yeast-based Assay for SARS-CoV PLP | S. cerevisiae expressing SARS-CoV PLpro, growth rescue | Potency, µM (titrated, usually from 32.9 µM), inactives show at the top dose activity, positive = growth rescue, actives largely listed as activators | 330,000 compounds, 0.19% hits; calls by dose curve; note: potency is the fitted concentration of half-maximal effect; 0% is about no effect; nearly all actives have a fitted effect of over 55% in size
# * marks the source's active call; other numbers are inactive results; ? = inconclusive; . = not tested or not shown; ! = not active in a repeat; [ ] = remark or other dose. The list is not random: actives were taken first. Their share in the collection is about 8%.
SMILES,LASV entry inh,HCV inh,FMDV inh,MARV entry inh,HCMV inh,SARS PLP yeast
Cc1nn(-c2ccccc2)c(C)c1/C=N/NC(=O)c1cc(-c2ccc(Cl)s2)[nH]n1,10µM*,?,4µM*,9.2µM*,-11,2%
CCCCn1nnnc1C1(C)CCC(=O)N1CC(F)(F)F (stereo unspecified),.,.,-22%,.,4,.
COc1ccccc1-n1cc([C@@H]2C[C@H]3CN(c4ccccc4)C(=O)[C@]34CCCN24)cn1,?,5.6µM*,-7%,10µM*,-97*,-2%
CC(C)CC(C)N (stereo unspecified),.,?,-25%,.,-27,-2%
CCNC(=O)COc1ccc(C=O)cc1OC,18%,3%,2%,16%,-86*,1%
CC(C)CN(C(=O)CN1CCCCCC1)c1c(N)n(CC(C)C)c(=O)[nH]c1=O,?,11%,15%,5%[46.1 µM],52,4%
O=C1NC[C@H](CCCCN2C[C@H](Cc3ccccc3)N(CCC3CCCCC3)C(=O)C2=O)N(CCC2CCCCC2)C1=O,.,.,40µM*,.,-8,.
NS(=O)(=O)c1ccc(CCNC(=O)c2cc(-c3cc(Cl)ccc3O)n[nH]2)cc1,.,-19%,0%,.,-80*,2%
Cc1ccccc1-c1cc2nc(NCc3ccc(N(C)C)cc3)n(C)c(=O)c2s1,.,.,-6%,.,-28,.
CC(=O)c1cn(CC(=O)Nc2ccccc2C)c2ccccc12,-28%,?,?,?,-68*,1%
CCCc1nc(SCC(=O)Nc2ccc(N3CCOCC3)cc2)c2ccccc2n1,13%,-15%,?,0.71µM*,-24,10%
O=C(CCN1CCN(CCO)CC1)N1c2ccccc2Sc2ccc(C(F)(F)F)cc21,.,13µM*,-5%,-6%,35,4%
CN(Cc1ccccc1O)CC1CCCN(CCc2ccc(Cl)cc2)C1 (stereo unspecified),.,10µM*,-21%,.,6,2%
Cc1ccc(O)c(-c2cc(C(=O)Nc3ccc(S(=O)(=O)N4CC(C)OC(C)C4)cc3)[nH]n2)c1 (stereo unspecified),?,11µM*,?,?,-14,4%
Cc1nn(-c2ccccc2)c(C)c1/C=N/NC(=O)c1cc(-c2cccs2)[nH]n1,?,?,?,?,-89*,11%
CC(C)CON=C1C[C@@H](O)[C@@H](O)[C@@H]2[C@H]3C(=O)N(c4ccc(F)cc4F)C(=O)[C@@H]3CC[C@H]12,.,.,.,-10%[14.2 µM],.,.
CC(C)c1cccc(-c2ccc3c(c2)S(=O)(=O)c2cccc(C(=O)NC4CCCC4)c2C3=O)c1,.,19%,-23%,.,-17,-15%
CCSC1=N/C(=C\c2ccccc2)C(=O)N1c1ccc(OC)cc1,-11%,10µM*,-21%,-2%,?,-1%
O=C(O)c1cc(Nc2cc(Cl)c3nonc3c2[N+](=O)[O-])ccc1O,.,-5%,-19%,.,31,3%
COc1cc(-c2nc(-c3ccccc3)c(-c3ccc(Br)cc3)[nH]2)cc(OC)c1O,?,.,5%,?,3,.
CC1=C(/C=C/C(C)=C/C=C/C(C)=C/C(=O)O)C(C)(C)CCC1O (stereo unspecified),.,.,-22%,.,.,.
CC(=O)Nc1c(Cl)cc2c(c1Cl)Cc1ccccc1-2,6%,?,24%,?,-10,.
COc1ccc(C2C(=O)N(C3CCCCC3)CC(=O)N2CCC2=CCCCC2)cc1 (stereo unspecified),-2%[46.1 µM],.,-20%,.,?,.
C=CCn1c(C)cc(-c2csc(NC(=O)C3CCN(c4ncnc5sc(C)c(C)c45)CC3)n2)c1C,.,-19%,?,.,11,.
Cc1ccc(S(=O)(=O)Nc2cccc(-c3ccc(N4CCCCC4)nn3)c2)s1,-12%[46.1 µM],.,20%,.,21,.
SMILES,LASV entry inh,HCV inh,FMDV inh,MARV entry inh,HCMV inh,SARS PLP yeast
CCN(CC)CCNC(=O)c1cc2c(-c3cccc(OC)c3)nn(C)c2s1,-5%[46.1 µM],13µM*,0%,?,-78*!,2%
Cc1cccc(OCC(=O)NNC(=O)C2CCN(c3ncnc4sc(C)c(C)c34)CC2)c1,-1%,-13%,28µM*,-29%,-39,4%
C/C(O)=c1/ccc2cccc3nc(C)nc1c23,-9%,?,.,-20%,-79*,0%
COc1ccccc1Nc1nnc(SCC(=O)Nc2nc(-c3ccc(F)cc3)cs2)s1,.,-27%,-2%,.,-88*,0%
COc1ccc(NC2c3ccccc3C(=O)N2c2ccccn2)cc1 (stereo unspecified),.,-1%,-27%,.,-80*,1%
COc1ccc(C(=O)CSc2nc3ccc([N+](=O)[O-])cc3[nH]2)cc1,-18%,-24%,0%,-20%,-10,14%
CN(Cc1c[nH]c2ccccc12)C1CCCCC1,-16%,-28%,-10%,0%,-94*,-30%
Cc1cc(C)c(NC2=NCCS2)cc1C,.,.,-15%,.,-89*,.
O=C(O)c1ccccc1C(=O)c1ccc(-c2ccccc2)cc1,.,16%,45%,.,29,2%
Cc1ccsc1-c1nc(CN(C)C(C2CC2)C2CC2)c(C)o1,-8%[46.1 µM],-15%,-15%,8.9µM*,3,1%
CCOc1ccc(OCC)c(NC(=O)CSc2nc3ccccc3c(=O)n2C)c1,?,?,?,?,-70*,2%
COc1ccc(NC(=O)Cn2c(=O)n(-c3cc(C)cc(C)c3)c(=O)c3oc4ccccc4c32)cc1OC,-3%[46.1 µM],.,-8%,.,-84*,.
CCN(CC)S(=O)(=O)c1ccc(NC2c3ccccc3C(=O)N2c2ccc(C)cn2)cc1 (stereo unspecified),.,14µM*,27%,.,49,-15%
Cc1cc(C)c(C)c(S(=O)(=O)N2CCN(c3ccccn3)CC2)c1C,.,?,-5%,.,-39,-20%
COc1cc2c(cc1OC)C(C1C(=O)CCCC1=O)N(C(=O)CCl)CC2 (stereo unspecified),-2%,-6%,5%,-1%,-36,0%
CCN(CC)CCNC(=O)c1cc2c(-c3ccc(Cl)cc3)nn(C)c2s1,.,?,-37%,.,-33,0%
O=S(=O)(NCc1ccco1)c1cccc(S(=O)(=O)N2CCCCC2)c1,19%,3%,15%,?,7,-2%
COc1ccc2c(c1)[C@@H](NC(C)=O)[C@H](C)[C@@H](c1ccccc1)N2C(C)=O,.,.,.,.,-5,.
CC(=O)c1cccc(S(=O)(=O)N2CCN(c3nc4cc(C)cc(C)c4cc3C#N)CC2)c1,-12%,13µM*,-22%,?,4,4%
CC(=O)Nc1ccc(N2N=C(C)C(N=Nc3ccccc3)C2=O)cc1 (stereo unspecified),22%,-2%,16%,21%,-101*,6%
COc1ccc(NC(=O)c2c(C)oc3ccc(O)c(CN4CCN(C)CC4)c23)cc1Cl,?,.,-29%,?,-16,.
Cc1cc(N2CCN(C)CC2)nc2ccc(NC(=S)NCCCN3CCc4ccccc4C3)cc12,?,11µM*,-12%,4µM*,-3,-2%
